From PubChem BioAssay (NCI) come the findings set out here.

About 79,000 compounds went through this panel and 15% of them were active in at least one assay; those are over-represented in the sample as a whole. A number with no mark means an inactive call. The source made the active and inactive calls. No stated cut-off is given here; in the data, active means growth inhibition above about 70%; inactive means the rest.

The nature of test [1]: NCI Yeast Anticancer Drug Screen. Data for the rad50 strain (AID 155).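 Further: 0% = growth of vehicle-only cultures of the same strain.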 As to conditions: S. cerevisiae rad50 strain growth inhibition, hits give high values. The procedure, abridged:
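A DNA repair-deficient yeast mutant serves as the test organism; compound-induced growth inhibition is calculated against vehicle-treated cells.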

A short description of test [2]: NCI Yeast Anticancer Drug Screen. Data for the mec2-1 strain (AID 157). The note with it: S. cerevisiae mec2-1 strain, hits give high values. An outline of the steps: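 Vehicle-treated cultures served as reference for growth inhibition of compound-exposed mec2-1 yeast.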
The nature of test [3]: NCI Yeast Anticancer Drug Screen. Data for the sgs1 mgt1 strain (AID 161).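 Further: 0% = growth of cultures given vehicle only.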 The note with it: S. cerevisiae sgs1 mgt1 strain, hits give high values. An outline of the steps:
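Test agents were incubated with a DNA-repair-mutant yeast strain. Growth was then read and compared against vehicle-treated controls.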

The nature of test [4]: NCI Yeast Anticancer Drug Screen. Data for the cln2 rad14 strain (AID 165).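 Further: 0% = growth equal to vehicle treated cultures.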 The note with it: S. cerevisiae cln2 rad14 strain, hits give high values. An outline of the steps: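 Each compound was tested on cln2 rad14 yeast. Inhibition of growth was calculated against vehicle-exposed controls.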
Test [5] is described as follows: NCI Yeast Anticancer Drug Screen. Data for the bub3 strain (AID 167). The note with it: S. cerevisiae bub3 mutant strain, hits give high values. The procedure, abridged: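 Inhibition values come from growth of compound-treated mutant yeast normalised to vehicle-treated controls.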
A short description of test [6]: NCI Yeast Anticancer Drug Screen. Data for the mlh1 rad18 strain (AID 175). As to conditions: S. cerevisiae mlh1 rad18 strain growth inhibition, hits give high values. An outline of the steps: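 Vehicle-treated cultures served as the reference for growth inhibition in a yeast strain carrying DNA damage repair alterations exposed to each compound.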
Setting [7] is: at 5.0 µM (retest, dose inferred, filed as 0.5).
Where [8] appears, read: at 50.0 µM (retest, dose inferred, filed as 5.0).

With `O=[N+]([O-])c1ccc(NSc2ccccc2)cc1`, the growth inhibition in test [1] (setting [7]) is -14%; in test [1] (setting [8]), 98% (active); in test [1] (at 50.0 µM), 89.2% (active); in test [2] (setting [7]), 2%; in test [2] (setting [8]) it was 99% (active); in test [2] (at 50.0 µM), 92.5% (active). Also, the growth inhibition in test [3] (setting [7]) is 5%; in test [3] (setting [8]), 97% (active); in test [3] (at 50.0 µM), 90.2% (active); in test [4] (setting [7]), 21%; in test [4] (setting [8]), 99% (active); in test [4] (at 50.0 µM), 90.6% (active). The growth inhibition in test [5] (setting [7]) is 10%; in test [5] (setting [8]), 98% (active); in test [5] (at 50.0 µM), 91.3% (active); in test [6] (setting [7]) it was 6%; in test [6] (setting [8]), 99% (active); in test [6] (at 50.0 µM), 88.2% (active).

As for `Cc1cc(Br)c(N2C3=C(CC4=C2CCCC4=O)C(=O)CCC3)c(Br)c1`, the growth inhibition in test [1] (setting [7]) is 17%; in test [1] (setting [8]), 90% (active); in test [1] (at 50.0 µM) it was 96.8% (active); in test [2] (setting [7]), 7%; in test [2] (setting [8]), 89% (active); in test [2] (at 50.0 µM), 97.8% (active). The growth inhibition in test [3] (setting [7]) was -3%; in test [3] (setting [8]), 80% (active); in test [3] (at 50.0 µM) it was 97.8% (active); in test [4] (setting [7]), 10%; in test [4] (setting [8]) it was 94% (active); in test [4] (at 50.0 µM), 93.5% (active). Besides, the growth inhibition was -10% in test [5] (setting [7]); 95% (active) in test [5] (setting [8]); 98.2% (active) in test [5] (at 50.0 µM); 16% in test [6] (setting [7]); 97% (active) in test [6] (setting [8]); 97.8% (active) in test [6] (at 50.0 µM).

For `COc1ccc2nc3cc([N+](=O)[O-])ccc3c(NNc3ccc([N+](=O)[O-])cc3)c2c1`, the growth inhibition in test [1] (setting [7]) was 2%; in test [1] (setting [8]), 2%; in test [1] (at 50.0 µM) it was 58%; in test [2] (setting [7]) it was 2%; in test [2] (setting [8]), -4%; in test [2] (at 50.0 µM) it was 36.9%. Moreover, the growth inhibition in test [3] (setting [7]) was 3%; in test [3] (setting [8]), -4%; in test [3] (at 50.0 µM), 65%; in test [4] (setting [7]) it was -5%; in test [4] (setting [8]), -15%; in test [4] (at 50.0 µM), 30.9%. The growth inhibition is 2% in test [5] (setting [7]); -5% in test [5] (setting [8]); 55.2% in test [5] (at 50.0 µM); 5% in test [6] (setting [7]); 0% in test [6] (setting [8]); 66.2% in test [6] (at 50.0 µM).

As for `CCOC(=O)C(C(C)=O)C1=C(Cl)C(=O)c2ccccc2C1=O` (stereo not given), the growth inhibition was 94% (active) in test [1] (setting [7]); 100% (active) in test [1] (setting [8]); 99.3% (active) in test [1] (at 50.0 µM); 89% (active) in test [2] (setting [7]); 100% (active) in test [2] (setting [8]); 99.5% (active) in test [2] (at 50.0 µM). The growth inhibition in test [3] (setting [7]) is 96% (active); in test [3] (setting [8]), 100% (active); in test [3] (at 50.0 µM), 99.5% (active); in test [4] (setting [7]), 77% (active); in test [4] (setting [8]), 100% (active); in test [4] (at 50.0 µM), 89.7% (active). Moreover, the growth inhibition in test [5] (setting [7]) is 96% (active); in test [5] (setting [8]), 100% (active); in test [5] (at 50.0 µM), 97.5% (active); in test [6] (setting [7]), 84% (active); in test [6] (setting [8]), 99% (active); in test [6] (at 50.0 µM) it was 99.3% (active).

For `C[n+]1c(-c2cccc(OCCCCCCCCOc3cccc(-c4c5cc(N)ccc5c5ccc(N)cc5[n+]4C)c3)c2)c2cc(N)ccc2c2ccc(N)cc21`, the growth inhibition is 99% (active) in test [1] (setting [7]); 97% (active) in test [1] (setting [8]); 85.3% (active) in test [1] (at 50.0 µM); 99% (active) in test [2] (setting [7]); 99% (active) in test [2] (setting [8]); 88.2% (active) in test [2] (at 50.0 µM). The growth inhibition in test [3] (setting [7]) is 97% (active); in test [3] (setting [8]), 98% (active); in test [3] (at 50.0 µM) it was 89.8% (active); in test [4] (setting [7]), 98% (active); in test [4] (setting [8]), 97% (active); in test [4] (at 50.0 µM), 89.8% (active). For the same compound, the growth inhibition in test [5] (setting [7]) is 99% (active); in test [5] (setting [8]), 98% (active); in test [5] (at 50.0 µM) it was 88.5% (active); in test [6] (setting [7]), 96% (active); in test [6] (setting [8]) it was 97% (active); in test [6] (at 50.0 µM) it was 89.3% (active).

For the compound `Oc1cc2ccccc2c2ccccc12`, the growth inhibition in test [1] (setting [7]) was 0%; in test [1] (setting [8]) it was 93% (active); in test [1] (at 50.0 µM), 99.2% (active); in test [2] (setting [7]) it was 2%; in test [2] (setting [8]) it was 83% (active); in test [2] (at 50.0 µM), 99.2% (active). For the same compound, the growth inhibition in test [3] (setting [7]) is 4%; in test [3] (setting [8]) it was 87% (active); in test [3] (at 50.0 µM), 98.9% (active); in test [4] (setting [7]), -15%; in test [4] (setting [8]) it was 97% (active); in test [4] (at 50.0 µM) it was 98.5% (active). Besides, the growth inhibition is 16% in test [5] (setting [7]); 96% (active) in test [5] (setting [8]); 99.2% (active) in test [5] (at 50.0 µM); 6% in test [6] (setting [7]); 93% (active) in test [6] (setting [8]); 98.9% (active) in test [6] (at 50.0 µM).

With `CC(=O)OCC(=O)[C@@]1(O)[C@H](C)C[C@H]2[C@@H]3C=C(C)C4=Cc5c(cnn5-c5ccccc5)C[C@]4(C)[C@@]3(F)[C@@H](O)C[C@@]21C`, the growth inhibition in test [1] (setting [7]) was 0%; in test [1] (setting [8]), 81% (active); in test [1] (at 50.0 µM), 82.4% (active); in test [2] (setting [7]) it was 0%; in test [2] (setting [8]), 36%; in test [2] (at 50.0 µM), 69.5%. Besides, the growth inhibition was 35% in test [3] (setting [7]); 91% (active) in test [3] (setting [8]); 83.2% (active) in test [3] (at 50.0 µM); 19% in test [4] (setting [7]); 88% (active) in test [4] (setting [8]); 73.4% (active) in test [4] (at 50.0 µM). The growth inhibition in test [5] (setting [7]) is -1%; in test [5] (setting [8]), 79% (active); in test [5] (at 50.0 µM), 24.1%; in test [6] (setting [7]), 46%; in test [6] (setting [8]), 87% (active); in test [6] (at 50.0 µM), 87.7% (active).

On to `COc1ccc(-c2c(C#N)c(-c3ccc(C)cc3)n(NS(=O)(=O)c3ccc(C)cc3)c(=O)c2C#N)cc1`, for which the growth inhibition in test [1] (setting [7]) was -2%; in test [1] (setting [8]) it was 55%; in test [1] (at 50.0 µM) it was 71.3% (active); in test [2] (setting [7]) it was -2%; in test [2] (setting [8]), 70% (active); in test [2] (at 50.0 µM), 68.7%. For the same compound, the growth inhibition in test [3] (setting [7]) was -3%; in test [3] (setting [8]), 44%; in test [3] (at 50.0 µM) it was 84.7% (active); in test [4] (setting [7]), -5%; in test [4] (setting [8]), 68%; in test [4] (at 50.0 µM), 64.1%. Moreover, the growth inhibition was 4% in test [5] (setting [7]); 65% in test [5] (setting [8]); 79.4% (active) in test [5] (at 50.0 µM); -2% in test [6] (setting [7]); 62% in test [6] (setting [8]); 83.6% (active) in test [6] (at 50.0 µM).

For `CCOC(=O)c1c(C)[nH]c(CO)c1C`, the growth inhibition in test [1] (setting [7]) is -1%; in test [1] (setting [8]), 14%; in test [1] (at 50.0 µM) it was 28.1%; in test [2] (setting [7]), 6%; in test [2] (setting [8]), 20%; in test [2] (at 50.0 µM), 38%. Moreover, the growth inhibition in test [3] (setting [7]) was 2%; in test [3] (setting [8]), 24%; in test [3] (at 50.0 µM) it was 43.1%; in test [4] (setting [7]), 4%; in test [4] (setting [8]), 0%; in test [4] (at 50.0 µM), 31.8%. Moreover, the growth inhibition in test [5] (setting [7]) is 4%; in test [5] (setting [8]) it was 8%; in test [5] (at 50.0 µM) it was 34%; in test [6] (setting [7]), -1%; in test [6] (setting [8]), 13%; in test [6] (at 50.0 µM), 65.5%.

In the case of `C=C1C(=O)O[C@H]2[C@H](OC(C)=O)[C@@H](C)CCC/C(C)=C/CC[C@@]3(C)O[C@@H]3C[C@@H]12`, the growth inhibition was 14% in test [1] (setting [7]); 99% (active) in test [1] (setting [8]); 91.9% (active) in test [1] (at 50.0 µM); 17% in test [2] (setting [7]); 99% (active) in test [2] (setting [8]); 94.2% (active) in test [2] (at 50.0 µM). For the same compound, the growth inhibition in test [3] (setting [7]) was 20%; in test [3] (setting [8]), 98% (active); in test [3] (at 50.0 µM), 92.8% (active); in test [4] (setting [7]), 3%; in test [4] (setting [8]), 95% (active); in test [4] (at 50.0 µM), 91.1% (active). Also, the growth inhibition was 3% in test [5] (setting [7]); 98% (active) in test [5] (setting [8]); 93% (active) in test [5] (at 50.0 µM); 22% in test [6] (setting [7]); 99% (active) in test [6] (setting [8]); 92.3% (active) in test [6] (at 50.0 µM).
